Data as given in PubChem BioAssay AID1654 (Sanford-Burnham Center for Chemical Genomics, 2009).
About 1,500 (0.52%) of roughly 290,000 compounds were called active. What follows is part of a selection rich in actives, with near analogues and random picks from the rest. Values without a mark were called inactive. Rule as the data show it: active = inhibition above about 50%; inactive = the rest.

The molecules below were run against Dual specificity protein phosphatase 3 (Homo sapiens) (UniProt P51452) (assay: VHR1 phosphatase inhibitors, primary screen, biochemical, absorbance, uHTS (AID 1654)). Conditions: recombinant VHR phosphatase, pNPP absorbance, at 13.3 µM, stronger effect = higher value.
Sequence of Dual specificity protein phosphatase 3 (Homo sapiens) (P51452 whole entry, looked up): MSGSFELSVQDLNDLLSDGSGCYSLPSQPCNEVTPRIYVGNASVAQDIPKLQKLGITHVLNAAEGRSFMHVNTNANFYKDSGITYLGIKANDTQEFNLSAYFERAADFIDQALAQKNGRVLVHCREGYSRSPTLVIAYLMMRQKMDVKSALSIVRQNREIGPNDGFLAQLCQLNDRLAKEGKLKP

First: CCOc1ccc(NC(=S)N2CCC(NC(=O)c3ccccc3)CC2)cc1
Second: O=C(COc1ccc(Br)cc1F)NC1CCN(Cc2ccccc2)CC1
The inhibition of the first is higher: 20.4% for the first, 4.7% for the second.

First: Clc1ccc(Nc2ncnc3c2nnn3Cc2ccccc2)cc1
Second: Cc1nc(Nc2ccc3c(c2)OCCO3)c2nnn(Cc3ccccc3Cl)c2n1
The inhibition of the first is lower: 16.3% for the first, 18.2% for the second.

First: CCC(=O)Nc1ccc(-c2ccc(N3CCCCC3)nn2)cc1
Second: COCC(=O)Nc1c(C(=O)N2CCCC2)oc2ccccc12
The inhibition of the first is lower: -19.8% for the first, 1% for the second.

Compared with `COc1ccc(NC(=O)C2CCCN(S(=O)(=O)c3cccc4cccnc34)C2)cc1OC` (configuration not stated), `Cc1cc(C)cc(NC(=O)C2CCCN2S(=O)(=O)c2cccc3cccnc23)c1` (configuration not stated) is lower in inhibition: 23.6% for the first, -42.1% for the second.

Compared with `COc1ccc(OC)c(NC(=O)C2CCCN2S(=O)(=O)c2cccc3nsnc23)c1` (configuration not stated), `Cc1ccc(NC(=O)C2CCCN2S(=O)(=O)c2cccc3cccnc23)c(C)c1` (configuration not stated) is lower in inhibition: 19% for the first, -0.7% for the second.

Going from `CC1CCCCC1NC(=O)C1CCCN1S(=O)(=O)c1cccc2nsnc12` (configuration not stated) to `O=C(NCc1ccco1)C1CCCN(S(=O)(=O)c2cccc3nonc23)C1` (configuration not stated), the inhibition falls from 16.6% to 3.6%.

Going from `CCc1ccc(-c2cc(C)no2)cc1S(=O)(=O)NCCc1ccc(S(N)(=O)=O)cc1` to `CCc1ccccc1NC(=O)c1ccc2c(c1)CCN2S(C)(=O)=O`, the inhibition falls from 28% to -17.9%.

Going from `Cc1ccc(NC(=O)c2nc[nH]c2C(=O)N[C@@H](CCCCNC(=O)OC(C)(C)C)C(=O)OC(C)(C)C)cc1` to `CC(=O)Nc1ccc(S(=O)(=O)N2CCC(C(=O)NC3CC3)CC2)cc1`, the inhibition rises from -0.7% to 14.9%.

Going from `O=C1/C(=C/c2ccc(F)cc2)SC(=S)N1CCCC(=O)N1CCCCC1CCO` (configuration not stated) to `CCC(C(=O)NC1CCCC1)N(C(=O)Cn1nnc(-c2ccc(C)o2)n1)c1ccc(OC)c(OC)c1` (configuration not stated), the inhibition falls from 42.6% to 13%.

First: Nc1nc(SCC(=O)Nc2ccc(Cl)cc2C(F)(F)F)n[nH]1
Second: CCN(C(=O)CSc1nnc(-c2ccncc2)o1)c1ccccc1
The inhibition of the first is lower: 2.5% for the first, 11% for the second.

`Cc1cc(C(=O)N2CCN(c3ccccn3)CC2)c(C)o1` was tested, and the inhibition was -2.1%.

`CCOc1ccc(CC(=O)NC2CCN(Cc3ccccc3)CC2)cc1` was tested, and the inhibition was 51% (active).
In the case of `CC(=O)Nc1ccc(Nc2ncnc3c2nnn3Cc2ccccc2Cl)cc1`, the inhibition is reported as 52% (active).
In the case of `O=C(Nc1nccs1)C1CCCN1S(=O)(=O)c1cccc2cccnc12` (configuration not stated), the inhibition is reported as 56.5% (active).
With `CC(=O)c1cccc(NC(=O)C2CCCN2S(=O)(=O)c2cccc3nsnc23)c1` (configuration not stated) the inhibition was 54.2% (active).
For `CC(=O)c1cccc(NC(=O)C2CCCN(S(=O)(=O)c3cccc4nonc34)C2)c1` (configuration not stated), the inhibition was 50.4% (active).
In the case of `COc1cccc(OC)c1C(=O)Nc1c(C(=O)N2CCN(c3ccccn3)CC2)oc2ccccc12`, the inhibition is reported as 52.1% (active).
